Source: PubChem BioAssay (National Center for Advancing Translational Sciences (NCATS))
Compounds with a hit are over-represented: about 17% of the library has one in this group of screens.
ClpP mod = qHTS Assay for Activators of ClpP; AID 651965, 2013; Potency, µM (doses to about 57.5 µM); purified B. subtilis ClpP, FRET peptide cleavage, 20 min; ATP-dependent Clp protease proteolytic subunit (Bacillus subtilis (strain 168)), P80244; actives 1.9% (n = 340,000); active = well fitted falling curve with a large enough effect; inconclusive = small, poorly fitted or top-dose-only effect; inactive = no such curve, though single readings can be large or run the other way; note: the source files actives as falling curves though it sought activators and does not explain the sign; nearly all actives have a fitted effect of over 65% in size
Target sequence (P80244 whole entry, looked up): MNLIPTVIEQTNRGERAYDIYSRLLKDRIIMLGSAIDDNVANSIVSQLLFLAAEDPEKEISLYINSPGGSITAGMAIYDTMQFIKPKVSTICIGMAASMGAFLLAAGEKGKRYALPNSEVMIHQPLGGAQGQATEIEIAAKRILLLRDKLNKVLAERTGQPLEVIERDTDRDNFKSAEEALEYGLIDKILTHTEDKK
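Purified B. subtilis ClpP, 10 microg/mL final in Tris/HCl pH8 with KCl, BSA, glycerol and Tween-20, cleaved an Abz/nitrotyrosine-quenched decapeptide. Fluorescence (ex 320, em 430) was read at 0 and 20 min at room temperature. Delta was normalized to 5.8 microM ADEP and DMSO/no-enzyme controls.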
TDP1 block = blocks human tyrosyl-DNA phosphodiesterase 1. AID 485290. Potency, µM (doses to about 130 µM), most hits filed as inhibitors. actives 0.28% (n = 350,000). Q9NUW8. recombinant TDP1, AlphaScreen DNA substrate cleavage; note: nearly all actives have a fitted effect of over 40% in size
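Tdp1 1 nM final; 15 min RT w/ cpd; substrate 15 nM, 5 min; beads 10 ug/ml, 10 min; AlphaScreen read. Neg ctrl: no enzyme.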
DT40 TDP1 no CPT = qHTS for Inhibitors of human tyrosyl-DNA phosphodiesterase 1 (TDP1): qHTS in cells in absence of CPT; actives 15% (n = 420,000); Potency, µM (top dose mostly 46.2 µM), most hits filed as inhibitors; DT40 Tdp1-/- hTDP1 cells, no CPT, ATP luminescence, 48 h; note: nearly all actives have a fitted effect of over 55% in size
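Growth kinetics read by CellTiter-Glo luminescence after ≥48 hr at 37 °C. Cells: DT40 Tdp1-/- stably carrying human TDP1, 400 per well, compound exposure in the absence of CPT (DMSO vehicle).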
DT40 TDP1 CPT = DT40-hTDP1 cell growth loss with CPT; chicken DT40 Tdp1-/-;hTDP1 cells + 20 nM CPT, ATP luminescence, 48 h; Potency, µM (doses to about 46.2 µM), usual class: inhibitors; actives 12% (n = 420,000); AID 686979; note: nearly all actives have a fitted effect of over 55% in size
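Chicken DT40 Tdp1-/- cells stably complemented with human TDP1 were seeded at 400 cells/well in medium containing 20 nM camptothecin, exposed to pin-transferred compounds, and grown at 37 °C for at least 48 hr. Viability was read as ATP luminescence.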
A number is an active result; – = inactive; ? = inconclusive; · = not tested or not shown; [ ] = dose if it differs, or a comment. Unless noted, calls come from the whole dose curve; as a rule, active = well fitted curve in the direction sought with a large enough effect; inconclusive = small, poorly fitted or top-dose-only effect, or another doubt; inactive = no such curve, though single readings can be large; an effect the other way counts as inactive or inconclusive.

SMILES	ClpP mod	TDP1 block	DT40 TDP1 no CPT	DT40 TDP1 CPT
COC(=O)c1c(SCC(=O)Nc2cccc(Cl)c2C)[nH]c2ccccc2c1=O	–	–	?	23µM
CC1=C(C(=O)OC(C)C)C(c2cccnc2)C2=C(CC(C)(C)CC2=O)N1 (stereo not drawn)	28µM	–	–	–
COc1ccc(N2CCN(C(=O)c3ccc(CNS(=O)(=O)c4ccc(C)cc4)cc3)CC2)cc1	·	–	11.6µM	?
CC(C)[C@H]1COCCS(=O)(=O)N1Cc1cccc([N+](=O)[O-])c1	–	·	?	?
CCOC(=O)c1sc(=S)n(C)c1NC(=O)c1cccc(Br)c1	–	–	21µM	21µM
COC(=O)c1cc(S(=O)(=O)NCc2ccc3c(c2)OCO3)cn1C	·	–	–	–
CCN1C(=O)/C(=C/C=C2/CCCN2C)OC1=S	–	–	5.17µM	?
COc1ccc(N)cc1-n1c(C)ccc1C	–	–	–	7.3µM
Cn1c(CN2CCCCC2)nc2cc(NC(=O)c3ccccc3Cl)ccc21	–	–	23µM	16µM
CCOc1ccc(C(=O)Nc2ccc3nc(N(CC)CC)cc(C)c3c2)cc1	–	–	?	18.4µM
CCOC(=O)C1CCCN(c2nc3ccccc3nc2C(C#N)C(=O)OCC)C1 (stereo not drawn)	–	–	23µM	?
CCN(CC)CCNC(=O)c1cc2c(=O)n(C)c3ccccc3c2s1	·	·	21µM	18µM
COC(=O)C/C=C/[C@@H](C)[C@H](NC(=O)OCC(Cl)(Cl)Cl)c1cccc(OC)c1	·	–	·	·
Cc1cccc(C)c1NC(=O)CSc1nc(-c2ccco2)cc(C(F)(F)F)n1	–	–	?	?
O=C(O)c1c(C(=O)O)c2ccccc2[nH]c1=O	·	·	–[9.04 µM]	–[9.04 µM]
COc1ccc(CNC(=O)c2cn(Cc3ccccc3F)c(=O)s2)cc1	–	·	?	?
Cc1ccc(C)c(N2N=C(C(=O)N(CC(C)C)c3c(N)n(Cc4ccccc4)c(=O)[nH]c3=O)CCC2=O)c1	–	–	–	–
COc1ccc(OC)c(-c2csc(N(CC3CCCO3)C(=O)C3CCCCC3)n2)c1 (stereo not drawn)	–	–	18.4µM	20.6µM
CCOC(=O)c1ccc(Nc2cc(C)nc(-c3ccccc3O)n2)cc1	–	–	29.1µM	?
COc1ccc(CCN(C)C(=O)c2cc(S(=O)(=O)N3CCCCCC3)ccc2OC)cc1OC	·	–	?	?
COc1ccc(CCn2c(=N)c(C(=O)NC3CCCCC3)cc3c(=O)n4ccccc4nc32)cc1	–	–	4.1µM	6.5µM
COc1ccc(CCNC(=O)c2ccc3c(c2)N(Cc2ccc(F)cc2)CCS3)c(OC)c1	–	–	13µM	15µM
COc1ccc(Nc2oc(/C=C/c3cc(OC)c(OC)c(OC)c3)nc2C#N)cc1	–	–	?	?
O=C(CCc1c[nH]c2ccccc12)N1CCN(S(=O)(=O)c2ccc(F)cc2)CC1	·	–	?	–
COc1ccc(C2c3[nH]c4ccccc4c3CCN2C(=O)c2cc3ncccn3n2)c(F)c1 (stereo not drawn)	·	–	20.6µM	–
SMILES	ClpP mod	TDP1 block	DT40 TDP1 no CPT	DT40 TDP1 CPT
CCCCCCSc1ccc([C@H]2N[C@@](CC(C)C)(C(=O)OC)[C@H]3C(=O)N(CC)C(=O)[C@@H]23)cc1	–	–	21µM	21µM
COc1ccccc1-n1cnc2c(c1=O)c1nc3ccccc3nc1n2-c1ccc(C)c(C)c1	?	–	18.4µM	–
CCOC(=O)CC(C(=O)OCC)C1CCCCC1=O (stereo not drawn)	·	–	·	·
Cc1ccc(Cl)cc1N(C)C(=O)c1sc2nc3n(c(=O)c2c1C)CCCC3	–	–	16.4µM	?
Cc1ccc(-n2nnnc2-c2cccs2)cc1[N+](=O)[O-]	–	·	–	–
CCCCNC(=O)NS(=O)(=O)c1ccc(NC(=O)CCC(=O)c2cccs2)cc1	·	·	–	–
CN1/C(=C\C(=O)C(F)F)C(C)(C)c2ccccc21	–	–	–	–
CN(C)CCNC(=O)c1ccc2c(c1)N(Cc1ccc(F)cc1)CCS2	–	–	16µM	26µM
CCCCCNC(=O)C1CCC(Cn2c(=O)c3sccc3n(CC(=O)N3CCCC3)c2=O)CC1 (stereo not drawn)	–	–	–	–
CC(C)N(C(=O)COC(=O)[C@H](C)NC(N)=O)c1ccccc1	–	–	–	–
O=C(O)c1cc(-c2ccco2)nc2ccccc12	–	·	–	–
O=C(Nc1ccc(Br)cc1)c1cc(S(=O)(=O)N2CCc3ccccc32)ccc1F	–	–	14.6µM	14.6µM
CCOc1ccc(/C=C/c2nc(C#N)c(Nc3ccc(OCC)cc3)o2)cc1	–	–	23µM	23µM
Cc1ccc(N(Cc2ccccc2)C(=O)c2cc(S(=O)(=O)N3CCOCC3)ccc2Cl)cc1	·	–[0.505 µM]	7.31µM	11.6µM
CCOc1ccc(CCNC(=O)c2cc3sccc3n2CC)cc1OCC	–	–	5.8µM	5.2µM
COc1ccc(N2CCN(C(CNC(=O)c3ccc4c(c3)OCO4)c3cccnc3)CC2)cc1 (stereo not drawn)	–	–	?	–
CCC(Oc1ccccc1)C(=O)Nc1cc(-c2cccc(C)c2)nn1-c1ccccc1 (stereo not drawn)	–	–	–	–
Cc1occc1C(=O)NN1C(=O)C2C3CCC(O3)C2C1=O (stereo not drawn)	–	–	–	–
O=c1c2ccccc2nc(-c2ccccc2)n1Cc1ccc(Cl)cc1	–	–	?	?
O=C(c1ccc(Cl)cc1)C(CN1CCCCC1)c1ccccc1 (stereo not drawn)	·	·	2.06µM	1.64µM
C#CC(C)(CC)NC(=O)c1cc2c(n(-c3ccc(Cl)cc3)c1=O)CC(C)(C)CC2=O (stereo not drawn)	–	–	·	·
O=C(Cn1c(-c2cccs2)cc2cc(Cl)ccc21)NCc1ccccc1	28µM	–	?	?
COc1cccc(C(=O)Nc2nnc(-c3ccc(F)cc3)o2)c1	–	·	9.2µM	10µM
CC(C)C[C@H]1CNC(=S)N1CC1CCCN1C[C@H](CC(C)C)N1C[C@H](Cc2ccccc2)N(CC2CCCCCC2)C1=S (stereo partly drawn)	–	·	23µM	?
COc1ccc(/C(C)=N/OCC(=O)N=Nc2c(O)[nH]c3ccc(Br)cc23)cc1	–	–	18µM	?
SMILES	ClpP mod	TDP1 block	DT40 TDP1 no CPT	DT40 TDP1 CPT
N/C(=N\N=Cc1ccc2c(c1)OCO2)NN=Cc1ccc2c(c1)OCO2	–	·	2.3µM	3.3µM
CCOC(=O)C1CCCN(c2nc3ccccc3nc2C(C#N)C(=O)OCCOC)C1 (stereo not drawn)	–	–	21µM	?
CC1(C)CC(=O)C2=C(C1)NC(Nc1nc3ccccc3o1)=NC2c1cccc(O)c1 (stereo not drawn)	–	–	?	–
CC(C)=CCc1c(O)cc(O)c2c1OC(c1ccc(O)cc1)CC2=O (stereo not drawn)	–	·	?	?
CC(C)CN1CCC(C(=O)NC(c2ccc(F)cc2)c2ccc3ccccc3n2)CC1 (stereo not drawn)	–	·	23.1µM	?
CCc1ccc(NC(=O)CCCn2nc(C)c3c(C)n(-c4ccccc4)nc3c2=O)cc1	–	–	?	?
CCOc1ccc(OCC)c(NC(=O)c2cc(S(=O)(=O)N3CCc4ccccc43)cn2C)c1	?	–	?	–
NCc1csc(NC(=O)Nc2cccc(C(F)(F)F)c2)n1	–	·	23.1µM	16.4µM
